Source: PubChem BioAssay (several laboratories)
A selection: hits, their analogues and other compounds. The true share with any hit is near 5.4%.
Calb FLC – affects C. albicans growth with fluconazole | C. albicans CaCi-2 (fluconazole-resistant clinical isolate) + fluconazole, Alamar Blue growth, 48 h | growth inhibition, % (test concentration not listed) | actives 0.57% (n = 300,000) | AID 1979;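 active = growth inhibition above about 58% in most replicates, limit read from the data, passing the limit was not always enough; inconclusive = exactly half the replicates above a set limit; inactive = most replicates below a set limit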;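 note: all wells also contain fluconazole at 8 µg/ml as a sub-toxic cotreatment; 0% = median of DMSO wells and 100% = median of geldanamycin control wells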
CSC inhib – cancer stem cell inhibition | cancer stem cell-like cells viability, luminescence | inhibition, % at 7.5 µM | actives 1.1% (n = 300,000) | AID 2717; in the data active = inhibition above about 75%; inconclusive = no clear call, values can overlap the other calls; tested in HMLE shEcad cells
ALR H2O2 inh – human ALR oxidase inhibition via reduced H2O2; P55789; purified ALR, DTT oxidation, H2O2 HRP-luminol luminescence; inhibition, % (test concentration not listed); actives 3.8% (n = 290,000);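 active = mean replicate inhibition above about 79%, with every replicate also reaching it, limit read from the data; inconclusive = only one of the two criteria met; inactive = mean below limit and not every replicate reaching it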
Target sequence (P55789 whole entry, looked up): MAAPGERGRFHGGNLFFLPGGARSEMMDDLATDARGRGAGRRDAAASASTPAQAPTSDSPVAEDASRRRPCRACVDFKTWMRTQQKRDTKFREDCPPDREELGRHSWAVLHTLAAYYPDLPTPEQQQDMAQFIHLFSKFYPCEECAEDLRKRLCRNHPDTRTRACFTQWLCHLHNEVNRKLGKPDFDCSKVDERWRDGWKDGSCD
PP5 primary – PP5 (human) phosphatase inhibition. P53041. purified PP5c, OMFP substrate fluorescence. inhibition, % at 6.7 µM. actives 0.18% (n = 320,000). AID 1987;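 active = inhibition above the campaign's mean inhibition across all tested compounds plus 3 SD, cut at about 9.5% in these data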;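 note: 0% = DMSO only and 100% = 100 µM cantharidin control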
PP1 counter – PP1-alpha (human) inhibition in PP5 counter-screen; inhibition, % at 6.7 µM; AID 2235; actives 0.9% (n = 320,000); purified PP1alpha, OMFP fluorescence; P62136;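 active = inhibition above the mean inhibition of all tested compounds plus 3 SD, computed separately for each screening campaign, cut at about 15% in these data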
Target sequence (P62136 whole entry, looked up): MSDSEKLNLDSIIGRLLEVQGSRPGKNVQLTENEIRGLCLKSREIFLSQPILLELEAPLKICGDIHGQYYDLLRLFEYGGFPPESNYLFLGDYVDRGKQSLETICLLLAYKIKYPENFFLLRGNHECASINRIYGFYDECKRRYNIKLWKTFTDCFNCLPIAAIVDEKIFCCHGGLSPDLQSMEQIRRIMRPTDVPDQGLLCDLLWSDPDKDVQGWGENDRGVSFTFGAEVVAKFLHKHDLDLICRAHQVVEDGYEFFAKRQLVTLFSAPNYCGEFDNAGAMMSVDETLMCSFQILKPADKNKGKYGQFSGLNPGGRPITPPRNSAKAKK
* marks the source's active call; other numbers are inactive results; ? = inconclusive; nt = no result given.

SMILES | Calb FLC | CSC inhib | ALR H2O2 inh | PP5 primary | PP1 counter
COc1ccccc1/C=N/n1cnnc1 | 5.7 | 3.7 | -2.2 | 1.8 | 0.9
Cc1ccc(OCCCC(=O)NCc2ccco2)c(C)c1 | 0.5 | 19.2 | 95.5* | 1.3 | 0.9
CCC(=O)Nc1cc(C(F)(F)F)ccc1N1CCOCC1 | -4.5 | -7.0 | -2.3 | 1.1 | -6.0
O=C(O)c1cccc(S(=O)(=O)Nc2ccc3c(c2)OCO3)c1 | -2.7 | -3.2 | -11.5 | -2.4 | -0.2
CCC(C)NC(=O)CNC(=O)c1nn(-c2ccc(OC)cc2)c(=O)c2ccccc12 (centres undefined) | 6.1 | -13.6 | -14.9 | 1.4 | -2.4
Cc1ccccc1-c1cc(C(=O)Nc2sc(C)c(C)c2C(N)=O)c2ccccc2n1 | -9.2 | nt | 8.4 | 3.2 | 2.7
COc1ccc(-n2c(CNC(=O)COc3ccc(Cl)cc3)n[nH]c2=S)cc1 | 5.4 | 5.9 | 88.1* | 1.2 | -1.4
CCn1c(/C=C/c2cc(Br)ccc2O)nc2ccccc2c1=O | 7.8 | -7.3 | 74.1 | 2.2 | -0.3
CC1CCCN(C(=O)CSCC(=O)Nc2nc(-c3cccs3)cs2)C1 (centres undefined) | 0.4 | -2.8 | 5.6 | 0.9 | 3.5
CN(C)c1ccc(-c2cc([C@H]3[C@@H]4C=CCC[C@@]4(C)C(=O)N3Cc3ccccc3)ccc2F)cc1 | 13.5 | 103.7* | nt | 3.9 | 5.9
CCN(CC)c1ccc(C2C(C(C)=O)C(=O)CC(C)(O)C2C(C)=O)cc1 (centres undefined) | -3.7 | nt | 98.7* | -0.3 | -2.8
CCOC(=O)CSc1nc(-c2ccccn2)ncc1OC | -5.2 | 1.4 | -1.8 | -0.5 | 5.7
CNC(=O)N(O)C1N(/N=C/c2ccc(N(C)C)cc2)C(=S)SC1(C)C (centres undefined) | -5.1 | -19.9 | 98.5* | 1.1 | -4.7
CN(C)C(CNC(=O)c1ccc2ccccc2n1)c1ccccc1 (centres undefined) | -6.1 | -14.6 | -2.0 | 1.3 | -1.4
Cc1nnc2sc(SCc3cccc(Cl)c3)nn2c1=O | 1.7 | ? | 100.1* | 3.3 | -3.4
Cc1ccc2nc(-c3ccc(NC(=O)CSc4nccc(=O)[nH]4)cc3)sc2c1 | -11.7 | 40.9 | -2.6 | 0.8 | 2.0
Cc1ccccc1NS(=O)(=O)c1cccc2nonc12 | 10.5 | 9.9 | 96.2* | 0.9 | 8.1
O=C1CSC(c2ccc(Cl)cc2)N1c1cccnc1 (centres undefined) | -7.3 | -5.7 | 98.3* | -0.2 | -2.4
CC(=O)Oc1ccc(/C=N\NC(=O)c2cc3c(ccc4ccccc43)o2)cc1 | 38.6 | nt | -6.8 | 0.5 | 2.8
Cc1noc(C)c1C(=O)N1CCN(c2ncccn2)CC1 | 0.6 | 13.1 | -15.5 | 0.0 | -2.4
Cc1ccc2nc(C)c(CN3CCN(c4ccc([N+](=O)[O-])cc4Cl)CC3)n2c1 | ? | 2.4 | -1.8 | 2.4 | -1.7
CCCn1c(NCc2cc(OC)ccc2OC)nc2ccccc21 | -2.0 | -13.8 | 88.6* | 0.5 | -3.4
Oc1ccc(/C=N/N=C/c2ccc(O)cc2)cc1 | 10.3 | -6.0 | 95.7* | 2.7 | 2.0
Cc1ccc(NC(=S)Nc2c(C)n(C)n(-c3ccccc3)c2=O)cc1 | ? | 5.0 | -0.5 | -0.4 | -1.6
COc1cc(C=O)c(-c2c(C=O)cc(OC)c3c2OCO3)c2c1OCO2 | 7.9 | -15.5 | nt | 2.0 | 0.5
SMILES | Calb FLC | CSC inhib | ALR H2O2 inh | PP5 primary | PP1 counter
CCOC(=O)c1[nH]c(C)c(C(=O)N2CCN(c3ccccc3OC)CC2)c1C | 25.2 | -19.0 | 39.0 | 0.1 | 2.0
CCOC(=O)c1c(-c2ccc(Cl)cc2)csc1NC(=O)CNCc1ccco1 | 1.5 | 77.3* | -6.0 | 2.4 | 0.3
O=C1CC(Nc2ccc3ccccc3c2)C(=O)N1Cc1ccccc1 (centres undefined) | 10.9 | 12.6 | -3.9 | 2.2 | 3.1
Cc1nn2c(NCCCN(C)C)c3c(nc2c1-c1ccccc1)CCCC3 | -1.2 | 33.0 | 97.1* | 1.4 | -0.6
CCN(CC)c1ccc(/C=N/N(c2ccccc2)c2ccccc2)c(O)c1 | 0.0 | 53.1 | -0.1 | 3.5 | 13.5
O=C(Nc1ncccn1)c1cc([N+](=O)[O-])cc([N+](=O)[O-])c1 | -15.4 | -16.0 | -22.8 | 1.4 | -3.7
CN(C)/C=N/c1sc2c(c1C#N)CCCC2 | 56.1 | 23.7 | 99.6* | 5.0 | -6.6
COCCNC(=O)COC(=O)CSCc1nc2ccccc2s1 | -5.8 | 5.6 | 98.2* | -1.2 | 0.0
C=CCn1c(Cc2cccc3ccccc23)n[nH]c1=S | 2.5 | -0.2 | 91.7* | -4.0 | -2.4
CC(NC(=O)CSc1ncccn1)c1ccc2c(c1)OCO2 (centres undefined) | nt | -14.5 | 0.5 | nt | nt
CCCc1cc(=O)n2[nH]c(-c3cccc(Br)c3)cc2n1 | 18.1 | -2.9 | -2.8 | 2.0 | 2.5
CCOC(=O)CCC(=O)Nc1ncnc2c1C(c1ccccc1)c1c(ccc3ccccc13)O2 (centres undefined) | nt | nt | -1.6 | nt | nt
Fc1ccc(-c2nc3cnccn3c2NC2CCCC2)cc1 | -22.7 | -1.9 | 99.3* | 0.2 | 2.7
CCCc1cc(=O)[nH]c(SCC(=O)c2ccc3c(c2)NC(=O)CO3)n1 | -5.5 | -7.2 | 97.0* | -0.6 | -2.6
N#Cc1ccc(C(=O)Nc2cc(S(=O)(=O)N3CCOCC3)ccc2N2CCCC2)cc1 | nt | -6.2 | nt | nt | nt
[O-]/C(=C(\C(=S)NCc1ccccc1)[n+]1ccccc1)c1ccc(Cl)cc1 | -5.0 | -0.1 | -13.1 | 1.4 | -0.1
CC(=O)c1cccc(S(=O)(=O)Nc2cccc(S(=O)(=O)NC3=NCCC3)c2)c1 | -5.3 | -11.5 | -1.2 | 0.9 | -1.5
Cn1c(SCc2cccnc2)nc2c(c1=O)SCC2 | 5.4 | -6.7 | 99.0* | -0.6 | 0.6
CC1=NN(C(=O)c2ccc(Cn3nc(C)c([N+](=O)[O-])c3C)o2)C(O)(C(F)(F)F)C1 (centres undefined) | -12.0 | 8.1 | 1.5 | -0.3 | -0.1
CCN(CC)CCCNC(=O)c1cc(-c2ccccc2)c(N2CCCCC2)s1 | 17.2 | 83.2* | 98.7* | 0.3 | -0.6
Clc1nc(-c2cccnc2)nc2scc(-c3ccccc3)c12 | 39.5 | 12.4 | 96.7* | 3.5 | 2.2
Cc1cccc(-c2nc(CS(=O)CC(=O)NCc3cccs3)c(C)o2)c1 (centres undefined) | -2.6 | -7.0 | nt | -0.1 | -1.3
CC(C)Cn1nc(NS(=O)(=O)c2cccc3nonc23)c2cc3ccccc3nc21 | 22.6 | 13.6 | 97.3* | 1.1 | 0.5
O=C(O)c1ccc(N/N=C/c2c[nH]c3ccccc23)cc1 | -6.2 | -8.0 | 98.4* | -1.4 | -1.6
C/C(=N/NC(=O)CSc1nc2ccccc2n1C)c1ccc(O)cc1 | -7.5 | nt | 99.0* | -1.5 | 0.3
CC1=CC2=NC(=O)/C(=C/c3coc4ccc(Cl)cc4c3=O)C(=N)N2O1 | 2.2 | 11.7 | 97.2* | -3.0 | -5.3
Cc1cccc(-n2c(C)n[nH]c2=S)c1 | -10.5 | -8.3 | -5.1 | 2.3 | -4.3
